In PubChem BioAssay:
For some assays here: Results with a measured potency or affinity are listed apart. Calls of active or inactive are those of the source. Unless noted, the rule behind the calls is not given here.

What was measured:
[1] = antimalarial activity against Dd2 strain (AID 2302;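 active = growth inhibition above 50% at the single 2 µM test dose, taken to imply half-maximal potency below 2 µM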;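 note: 0% = DMSO untreated growth and 100% = chloroquine plus artemisinin killed control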); details: P. falciparum Dd2 in RBCs, LDH growth readout, 72 h; at 2 µM; hits give high values
[2] = target: L-lactate dehydrogenase (Plasmodium falciparum (isolate CDC / Honduras)) (UniProt Q27743); test: PfLDH activity inhibition – cell lysate, 3D7 strain, counter-screen for P. falciparum growth inhibition project (AID 2304);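 note: 0% = vehicle and 100% = reference inhibitor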; details: P. falciparum 3D7 crude extract, LDH APAD/NBT absorbance; at 2 µM; hits give high values
[3] = inhibition of 3D7 malaria parasite growth – strain 3D7 (AID 2306);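 note: 0% = DMSO wells and 100% = chloroquine plus artemisinin control wells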; details: P. falciparum 3D7 erythrocytic growth, LDH absorbance, 72 h; at 2 µM; hits give high values
[4] = target: Calcium-dependent protein kinase 1 (Plasmodium falciparum (isolate 3D7)) (UniProt P62344); test: PfCDPK1 kinase inhibitors, biochemical, TCAMS library (AID 1159585; cut-off not given, nearly all actives have IC50 up to about 0.98 µM;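 note: inhibitors leave more ATP so luminescence rises with inhibition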); details: recombinant PfCDPK1, Kinase-Glo ATP depletion luminescence
[5] = target: Plasmodium falciparum protein kinase 6 (PK6, PF3D7_1337100) (UniProt Q8IDW1); test: PfPK6 kinase inhibitors, biochemical, TCAMS library (AID 1159586); details: recombinant PfPK6, Kinase-Glo ATP depletion luminescence
[6] = target: Protein kinase 7 (PK7), Plasmodium falciparum 3D7 (PF3D7_0213400) (UniProt Q7YTF7); test: inhibition of Plasmodium PK7 catalytic activity – biochemical, TCAMS antimalarial set, Kinase-Glo luminescence (AID 1159587); details: recombinant PfPK7, Kinase-Glo ATP depletion luminescence
[7] = target: Calcium-dependent protein kinase 4 (Plasmodium falciparum (isolate 3D7)) (UniProt Q8IBS5); test: PfCDPK4 kinase inhibitors, biochemical, TCAMS library (AID 1159588; cut-off not given, nearly all actives have IC50 up to about 0.91 µM); details: recombinant PfCDPK4, Kinase-Glo ATP depletion luminescence
[8] = human hepatoma cell viability loss – ATP luminescence, cytotoxicity control for P. falciparum antimalarial project, primary screen (AID 2303;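 active = inhibition above 50%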;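 note: 0% = DMSO wells and 100% = digitonin-killed cells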); details: HepG2 viability, 24-48 h, at 10 µM, hits give high values

Chain of Calcium-dependent protein kinase 1 (Plasmodium falciparum (isolate 3D7)) (P62344 whole entry, looked up): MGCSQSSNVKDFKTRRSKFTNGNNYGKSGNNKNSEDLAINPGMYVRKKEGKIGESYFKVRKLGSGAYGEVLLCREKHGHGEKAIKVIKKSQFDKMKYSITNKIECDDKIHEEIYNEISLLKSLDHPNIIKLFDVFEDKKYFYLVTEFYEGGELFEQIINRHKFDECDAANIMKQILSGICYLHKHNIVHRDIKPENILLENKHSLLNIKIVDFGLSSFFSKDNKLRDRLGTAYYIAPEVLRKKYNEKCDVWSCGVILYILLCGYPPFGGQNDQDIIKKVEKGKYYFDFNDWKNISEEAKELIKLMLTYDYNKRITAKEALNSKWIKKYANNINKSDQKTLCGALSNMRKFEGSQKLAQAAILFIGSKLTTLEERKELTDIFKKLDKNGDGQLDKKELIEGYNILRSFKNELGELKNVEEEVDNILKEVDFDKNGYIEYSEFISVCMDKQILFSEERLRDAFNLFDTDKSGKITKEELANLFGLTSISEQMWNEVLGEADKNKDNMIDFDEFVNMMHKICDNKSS
Chain of Calcium-dependent protein kinase 4 (Plasmodium falciparum (isolate 3D7)) (Q8IBS5 whole entry, looked up): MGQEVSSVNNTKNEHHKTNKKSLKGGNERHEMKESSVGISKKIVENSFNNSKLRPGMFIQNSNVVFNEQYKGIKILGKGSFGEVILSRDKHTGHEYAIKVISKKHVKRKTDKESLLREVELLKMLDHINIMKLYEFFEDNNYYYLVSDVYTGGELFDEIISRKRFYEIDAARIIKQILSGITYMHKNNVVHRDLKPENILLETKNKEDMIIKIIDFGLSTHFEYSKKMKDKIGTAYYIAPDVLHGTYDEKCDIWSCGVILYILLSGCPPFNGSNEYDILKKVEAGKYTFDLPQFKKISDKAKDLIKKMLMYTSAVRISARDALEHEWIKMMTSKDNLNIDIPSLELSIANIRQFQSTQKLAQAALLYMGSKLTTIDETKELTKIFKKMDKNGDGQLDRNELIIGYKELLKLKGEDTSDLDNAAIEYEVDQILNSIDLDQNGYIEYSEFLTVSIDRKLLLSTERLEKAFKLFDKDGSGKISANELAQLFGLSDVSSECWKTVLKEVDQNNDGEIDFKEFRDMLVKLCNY
Chain of L-lactate dehydrogenase (Plasmodium falciparum (isolate CDC / Honduras)) (Q27743 whole entry, looked up): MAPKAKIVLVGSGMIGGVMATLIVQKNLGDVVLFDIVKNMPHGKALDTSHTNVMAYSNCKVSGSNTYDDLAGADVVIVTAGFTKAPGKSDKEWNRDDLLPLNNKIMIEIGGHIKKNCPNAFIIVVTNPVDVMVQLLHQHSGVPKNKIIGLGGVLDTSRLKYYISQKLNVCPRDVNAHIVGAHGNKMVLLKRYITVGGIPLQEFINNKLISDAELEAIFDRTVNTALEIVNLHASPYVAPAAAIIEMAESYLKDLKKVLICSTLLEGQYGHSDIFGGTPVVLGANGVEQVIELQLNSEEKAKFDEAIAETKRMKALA
Chain of Plasmodium falciparum protein kinase 6 (PK6, PF3D7_1337100) (Q8IDW1 1-305): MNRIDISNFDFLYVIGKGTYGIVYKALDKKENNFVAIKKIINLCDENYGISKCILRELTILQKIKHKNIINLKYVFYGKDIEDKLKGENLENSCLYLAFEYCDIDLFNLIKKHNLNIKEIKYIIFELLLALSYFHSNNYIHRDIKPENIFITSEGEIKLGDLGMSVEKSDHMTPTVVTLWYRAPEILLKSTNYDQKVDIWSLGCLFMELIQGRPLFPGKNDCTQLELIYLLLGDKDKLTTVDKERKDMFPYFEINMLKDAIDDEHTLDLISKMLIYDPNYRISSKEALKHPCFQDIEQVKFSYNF
Chain of Protein kinase 7 (PK7), Plasmodium falciparum 3D7 (PF3D7_0213400) (Q7YTF7 1-343): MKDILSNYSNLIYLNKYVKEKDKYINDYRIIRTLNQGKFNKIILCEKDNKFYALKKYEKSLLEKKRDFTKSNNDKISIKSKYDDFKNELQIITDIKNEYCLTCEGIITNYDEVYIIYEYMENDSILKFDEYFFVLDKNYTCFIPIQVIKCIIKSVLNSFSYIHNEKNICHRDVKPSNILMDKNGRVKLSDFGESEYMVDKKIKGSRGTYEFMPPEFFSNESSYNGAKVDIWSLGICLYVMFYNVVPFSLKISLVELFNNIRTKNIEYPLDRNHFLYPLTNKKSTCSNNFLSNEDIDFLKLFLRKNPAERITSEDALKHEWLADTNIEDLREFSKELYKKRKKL

COc1ccc(-c2cnc(N)nc2N)cc1Cl
active: growth inhibition [3] 84%
inactive: growth inhibition [1] 1% | inhibition [2] 4% | outcome [4] | outcome [5] | outcome [6] | outcome [7]

Cc1[nH]c(C)c(-c2ccc(Oc3ccc(Cl)c(Cl)c3)cc2)c(=O)c1Cl
inactive: inhibition [2] -1% | outcome [4] | outcome [5] | outcome [6] | outcome [7]
active: growth inhibition [1] 97% | growth inhibition [3] 100%

NC(N)=NC(=O)Nc1cc(Br)c(Cl)c(C(F)(F)F)c1
active: growth inhibition [1] 91% | growth inhibition [3] 101%
inactive: inhibition [2] 0% | outcome [4] | outcome [5] | outcome [6] | outcome [7]

CCCCCCCN(Cc1ccc(OC(C)(C)C(=O)OCC)cc1)C(=O)Cc1ccc(F)cc1F
inactive: inhibition [2] -3% | outcome [4] | outcome [5] | outcome [6] | outcome [7]
active: growth inhibition [1] 95% | growth inhibition [3] 93%

CCCc1cc2c3c(N)nc(N)nc3ccc2n1CC
active: growth inhibition [3] 96%
inactive: growth inhibition [1] 6% | inhibition [2] -1% | outcome [4] | outcome [5] | outcome [6] | outcome [7]

CC(C)c1ccc2c(c1)C(=O)c1ccc(C(=O)O)cc1S2(=O)=O
active: growth inhibition [1] 83% | growth inhibition [3] 93%
inactive: inhibition [2] -4% | outcome [4] | outcome [5] | outcome [6] | outcome [7]

Nc1ncc(-c2ccc(S(=O)(=O)Nc3ccc(C(=O)N[C@@H](CCC(=O)O)C(=O)O)cc3)cc2)c(=O)[nH]1
active: growth inhibition [3] 99%
inactive: growth inhibition [1] 0% | inhibition [2] -3% | outcome [4] | outcome [5] | outcome [6] | outcome [7]

COc1cc(Cc2cnc(N)nc2N)cc(OCCCCNS(=O)(=O)C(F)(F)F)c1OC
inactive: growth inhibition [1] -5% | inhibition [2] 7% | outcome [4] | outcome [5] | outcome [6] | outcome [7]
active: growth inhibition [3] 84%

Cc1[nH]c(C)c(-c2ccc(Oc3ccc(Cl)cc3)c(Cl)c2)c(=O)c1Br
inactive: inhibition [2] -1% | outcome [4] | outcome [5] | outcome [6] | outcome [7]
active: growth inhibition [1] 96% | growth inhibition [3] 97%

CN(C)S(=O)(=O)n1ccc2c3c(N)nc(N)nc3ccc21
active: growth inhibition [3] 94%
inactive: growth inhibition [1] -3% | inhibition [2] -4% | outcome [4] | outcome [5] | outcome [6] | outcome [7]

CC1CCNc2ccc(Cc3cnc(N)nc3N)cc21 (centres undefined)
inactive: growth inhibition [1] 0% | inhibition [2] 5% | outcome [4] | outcome [5] | outcome [6] | outcome [7]
active: growth inhibition [3] 82%

C=CCOc1ccc(Cc2cnc(N)nc2N)cc1CCC
active: growth inhibition [3] 93%
inactive: growth inhibition [1] -1% | inhibition [2] -1% | outcome [4] | outcome [5] | outcome [6] | outcome [7]

Cc1nc(C)c(-c2ccc(Oc3ccc(OC(F)(F)F)cc3)cc2)c(OC(=O)c2ccc(CN(C)C)cc2)c1Cl
inactive: inhibition [2] 6% | outcome [4] | outcome [5] | outcome [6] | outcome [7]
active: growth inhibition [1] 98% | growth inhibition [3] 98%

CCc1cc(COc2ccc(CNCCC(C)C)cc2I)c(OCc2ccccc2)c(COc2ccc(CNCCC(C)C)cc2I)c1
active: growth inhibition [3] 89%
inactive: growth inhibition [1] 15% | inhibition [2] 0% | outcome [4] | outcome [5] | outcome [6] | outcome [7]

CC(C)(C)c1ccc(Cc2cccc3nc(N)nc(N)c23)cc1
active: growth inhibition [1] 51% | growth inhibition [3] 100%
inactive: inhibition [2] 4% | outcome [4] | outcome [5] | outcome [6] | outcome [7]

COc1cc(Cc2cnc(N)nc2N)cc(OCCCC#N)c1OC
inactive: growth inhibition [1] -1% | inhibition [2] -3% | outcome [4] | outcome [5] | outcome [6] | outcome [7]
active: growth inhibition [3] 86%

CC(CN=C(N)c1cccc(C(N)=NCC(C)Oc2cccc(C3CCCCC3)c2)n1)Oc1cccc(C2CCCCC2)c1 (centres undefined)
active: growth inhibition [3] 90%
inactive: growth inhibition [1] 31% | inhibition [2] 2% | outcome [4] | outcome [5] | outcome [6] | outcome [7]

CCNC(=O)CCc1cccc(Br)c1
active: growth inhibition [1] 54% | growth inhibition [3] 89%
inactive: inhibition [2] 6% | outcome [4] | outcome [5] | outcome [6] | outcome [7]

Cc1nc(N)nc(N)c1-c1ccc(Br)c(Br)c1
inactive: growth inhibition [1] 1% | inhibition [2] -2% | outcome [4] | outcome [5] | outcome [6] | outcome [7]
active: growth inhibition [3] 94%

CC(C)c1ccc(Cn2cc(-c3ccncc3)c3cc(OCc4ccccc4)ccc32)cc1
active: growth inhibition [1] 88% | growth inhibition [3] 99%
inactive: inhibition [2] -1% | outcome [4] | outcome [5] | outcome [6] | outcome [7]

Nc1ncc(-c2ccc(F)c(Cl)c2)c(N)n1
active: growth inhibition [3] 83%
inactive: growth inhibition [1] -2% | inhibition [2] 5% | outcome [4] | outcome [5] | outcome [6] | outcome [7]

CC(=NNc1nc2ccccc2s1)c1ccccn1
inactive: growth inhibition [1] 47% | inhibition [2] -2% | outcome [4] | outcome [5] | outcome [6] | outcome [7]
active: growth inhibition [3] 88%

Cc1ccc(Cc2cccc3nc(N)nc(N)c23)cc1
active: growth inhibition [3] 92%
inactive: growth inhibition [1] 0% | inhibition [2] -2% | outcome [4] | outcome [5] | outcome [6] | outcome [7]

Nc1nc(N)c2c(ccc3nn(Cc4ccccc4)cc32)n1
inactive: inhibition [2] 0% | outcome [4] | outcome [5] | outcome [6] | outcome [7]
active: growth inhibition [1] 88% | growth inhibition [3] 97%

Cc1cccc(Cn2ccc3c4c(N)nc(N)nc4ccc32)c1
active: growth inhibition [1] 98% | growth inhibition [3] 95%
inactive: inhibition [2] 1% | outcome [4] | outcome [5] | outcome [6] | outcome [7]

Cc1[nH]c(C)c(-c2ccc(Oc3cccc(OC(F)(F)F)c3)cc2)c(=O)c1Cl
inactive: inhibition [2] -1% | outcome [4] | outcome [5] | outcome [6] | outcome [7]
active: growth inhibition [1] 97% | growth inhibition [3] 97%

CCOc1cc(Cc2cnc(N)nc2N)cc(Br)c1OC
inactive: growth inhibition [1] 3% | inhibition [2] 5% | outcome [4] | outcome [5] | outcome [6] | outcome [7]
active: growth inhibition [3] 83%

CC(C)Cn1cc2c(ccc3nc(N)nc(N)c32)n1
active: growth inhibition [3] 97%
inactive: growth inhibition [1] 2% | inhibition [2] -2% | outcome [4] | outcome [5] | outcome [6] | outcome [7]

Cc1cccc(-c2c(C)nc(N)nc2N)c1
active: growth inhibition [3] 88%
inactive: growth inhibition [1] -9% | inhibition [2] -6% | outcome [4] | outcome [5] | outcome [6] | outcome [7]

Cc1[nH]c(C)c(-c2ccc(Oc3ccc(S(C)=O)cc3)cc2)c(=O)c1Br (centres undefined)
inactive: inhibition [2] 0% | outcome [4] | outcome [5] | outcome [6] | outcome [7]
active: growth inhibition [1] 64% | growth inhibition [3] 91%

COc1cc(Cc2cnc(N)nc2N)cc(OCCCCc2ccc([N+](=O)[O-])cc2)c1OC
inactive: growth inhibition [1] 4% | inhibition [2] -10% | outcome [4] | outcome [5] | outcome [6] | outcome [7]
active: growth inhibition [3] 88%

CCCN(c1ccc(O)c(CN2CCCCC2)c1)c1ccc([N+](=O)[O-])cn1
active: growth inhibition [1] 96% | growth inhibition [3] 99%
inactive: inhibition [2] 4% | outcome [4] | outcome [5] | outcome [6] | outcome [7]

Cc1ccccc1OCCCc1c(C)nc(N)nc1N
active: growth inhibition [3] 97%
inactive: growth inhibition [1] 1% | inhibition [2] -3% | outcome [4] | outcome [5] | outcome [6] | outcome [7]

COc1ccc(CCN2CC[C@H](CNc3nc(-c4ccccc4)nc4ccccc34)C2)cc1S(N)(=O)=O
active: inhibition [8] 54% | growth inhibition [3] 85%
inactive: inhibition [2] -4% | outcome [4] | outcome [5] | outcome [6] | outcome [7]

CCCCNCc1ccc(OCc2cccc(COc3ccc(CNCCCC)cc3I)c2)c(I)c1
active: growth inhibition [3] 87%
inactive: growth inhibition [1] 13% | inhibition [2] 6% | outcome [4] | outcome [5] | outcome [6] | outcome [7]

CCc1cc(-c2n[nH]c(C(F)(F)F)c2-c2ccccc2)c(O)cc1OC
inactive: inhibition [8] 9% | inhibition [2] 1% | outcome [4] | outcome [5] | outcome [6] | outcome [7]
active: growth inhibition [3] 84%

COc1ccc(C2CC(c3cccs3)=NN2C(=O)COc2cccc(C(C)=O)c2)cc1OC (centres undefined)
active: growth inhibition [3] 99%
inactive: inhibition [8] 10% | inhibition [2] -2% | outcome [4] | outcome [5] | outcome [6] | outcome [7]

COc1ccc(C2c3ccccc3-c3nc(N)nc(N)c3C2C)cc1 (centres undefined)
inactive: growth inhibition [1] 0% | inhibition [2] 3% | outcome [4] | outcome [5] | outcome [6] | outcome [7]
active: growth inhibition [3] 97%

Cc1nc(Cl)c2c(-c3ccccc3)csc2n1
inactive: inhibition [8] -11% | inhibition [2] 1% | outcome [4] | outcome [5] | outcome [6] | outcome [7]
active: growth inhibition [3] 84%

CCCCNCc1cc(Cl)c2ccccc2c1O
active: growth inhibition [1] 100% | growth inhibition [3] 102%
inactive: inhibition [2] 0% | outcome [4] | outcome [5] | outcome [6] | outcome [7]

COc1cccc(-c2cc3c(NCc4ccncc4)nccc3s2)c1
inactive: inhibition [8] 0% | inhibition [2] -2% | outcome [4] | outcome [5] | outcome [6] | outcome [7]
active: growth inhibition [3] 87%

O=C(Nc1cccc(-c2nn3ccccc3c2-c2ccnc(Nc3cccc(F)c3)n2)c1)C1CCCCC1
active: growth inhibition [3] 85%
inactive: inhibition [8] 44% | inhibition [2] 3% | outcome [4] | outcome [5] | outcome [6] | outcome [7]

Cc1[nH]c(C)c(-c2ccc(Oc3cccc(C(F)(F)F)c3)cc2)c(=O)c1Br
active: growth inhibition [1] 97% | growth inhibition [3] 99%
inactive: inhibition [2] 4% | outcome [4] | outcome [5] | outcome [6] | outcome [7]

Nc1nc(N)c2c(ccc3c2ccn3Cc2ccc3c(c2)OCO3)n1
active: growth inhibition [1] 95% | growth inhibition [3] 100%
inactive: inhibition [2] -3% | outcome [4] | outcome [5] | outcome [6] | outcome [7]

Nc1nnc(-c2ccc(Cl)c(Br)c2)c(N)n1
inactive: growth inhibition [1] -3% | inhibition [2] -3% | outcome [4] | outcome [5] | outcome [6] | outcome [7]
active: growth inhibition [3] 86%

COc1ccc(CN2CCN(CC(=O)Nc3cc(Cl)ccc3-n3cncn3)CC2)cc1F
active: growth inhibition [3] 93%
inactive: inhibition [8] 0% | inhibition [2] -1% | outcome [4] | outcome [5] | outcome [6] | outcome [7]

Cc1c(Cc2ccc(C(C)C)cc2)cnc2nc(N)nc(N)c12
active: growth inhibition [3] 97%
inactive: growth inhibition [1] -3% | inhibition [2] 6% | outcome [4] | outcome [5] | outcome [6] | outcome [7]
